Results: PubChem BioAssay (NCATS)
Records with an inconclusive call do not appear. The source made the active and inactive calls. Unless noted, the call rests on the fitted dose curve; in most records, active means well fitted curve in the direction sought with a large enough effect; inconclusive means small, poorly fitted or top-dose-only effect, or another doubt; inactive means no such curve, though single readings can be large; an effect the other way counts as inactive or inconclusive.

What was measured:
[1] = target: ATP-dependent 6-phosphofructokinase (Trypanosoma brucei brucei) (UniProt O15648); assay: qHTS Assay to Find Inhibitors of T. brucei phosphofructokinase: hit validation (AID 492961);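 further: luminescence reports ADP formed as PFK phosphorylates fructose-6-phosphate with ATP; on the % scale 0 is the no-effect control and ±100 the full control effect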
In short: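 In this biochemical qHTS validation, titrated compounds were tested against 1.25 nM PFK with 0.1 mM ATP and 0.5 mM F6P. Percent activity came from controls lacking or containing enzyme.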

[2] = target: Ubiquitin carboxyl-terminal hydrolase 1 (Homo sapiens) (UniProt O94782); assay: Inhibitors of USP1/UAF1: Pilot qHTS (AID 504865);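 further: rhodamine fluorescence freed from ubiquitin-rhodamine substrate followed over time; top concentration of the series differs between compounds; on the % scale 0 is the no-effect control and ±100 the full control effect; nearly all actives have a fitted effect of over 35% in size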
In short: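 In 50mM HEPES pH 7.8 containing 0.5mM EDTA, 1mM TCEP, 0.1 mg/ml BSA and 0.01% Tween-20, 1nM USP1/UAF1 is exposed to compound for 15 min, then Ub-Rho (150nM final) is added and fluorescence is read over time.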

[3] = target: Luciferin 4-monooxygenase (Photinus pyralis) (UniProt P08659); assay: Biochemical firefly luciferase enzyme assay for NPC (AID 624030);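 further: purified P. pyralis luciferase at 10 nM with luciferin and ATP substrate; 0% = DMSO and -100% = full luciferase inhibition by PTC124 control; nearly all actives have a fitted effect of over 70% in size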
In short: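 Direct inhibition of firefly luciferase enzyme (10 nM final, 50 mM Tris Acetate) assessed by luminescence within 5 minutes. Percent activity scaled between DMSO and PTC124 positive control, with concentration-effect curves classified by fit quality and response.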

[4] = S16 Schwann cell viability assay (CellTiter-Glo assay) (AID 624031);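 further: cellular ATP luminescence as a viability measure; plate controls were DMSO-treated cells for no effect and cell-free wells for full effect; nearly all actives have a fitted effect of over 70% in size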
In short: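 Native S16 rat Schwann cells in DMEM/10% FBS without phenol red were incubated overnight, then exposed to compounds for 24 h at 37 °C/5% CO2. Viability was read as ATP luminescence (CellTiter-Glo), normalized to no-cell wells and DMSO (0%).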

[5] = S16 Schwann cell PMP22 intronic element firefly luciferase assay (AID 624032);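 further: plate controls were DMSO for no effect and PTC124 positive control mean for full effect; nearly all actives have a fitted effect of over 30% in size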
In short: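 Luciferase reporter of PMP22 intronic-element expression in stably transfected S16 rat Schwann cells, read by ONE-Glo luminescence after 24 h compound exposure at 37 C. Activity scaled between DMSO (0%) and positive-control PTC124; concentration-effect curves quality-classified.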

[6] = S16 Schwann cell PMP22 intronic element beta-lactamase assay (AID 624044; calls by dose curve;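 further: 0% = DMSO and -100% = potassium clavulanate positive control; nearly all actives have a fitted effect of over 15% in size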); details: S16 rat Schwann cells, PMP22 element beta-lactamase FRET, 24 h; ratio activity, negative = inhibition: at 38.3 µM (top of the series)
In short: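 Rat S16 Schwann cells with beta-Lac driven by a PMP22 intronic element, compound-treated 24 h at 37 °C. LiveBLAzer FRET B/G read: 460 nm normalized to potassium clavulanate vs DMSO; 535 nm FRET as viability; concentration-effect curves classified.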

[7] = qHTS profiling for inhibitors of Plasmodium falciparum proliferation (AID 504749);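 further: 0% = DMSO vehicle and full inhibition = artemisinin control; nearly all actives have a fitted effect of over 60% in size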; details: P. falciparum in erythrocytes, SYBR Green DNA, 72 h, at 28.7 µM (top of the series)
In short: (§1)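 Infected RBCs, 0.3% parasitemia/2.5% Hct final; cpd 72 h, 37 C, 5% CO2; lysis buffer with saponin/triton/SYBR Green I, o/n RT dark; FI 485/535; norm. to artemisinin (0.29 uM) and DMSO.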

3D7 = assay: as above; details: P. falciparum in erythrocytes, SYBR Green DNA, 72 h; series mostly up to 28.7 µM
In short: as §1

7G8 = assay: as above; details: P. falciparum in erythrocytes, SYBR Green DNA, 72 h; series mostly up to 28.7 µM
In short: as §1

AA1029 = assay: as above; details: P. falciparum in erythrocytes, SYBR Green DNA, 72 h; series mostly up to 28.7 µM
In short: as §1

AS120 = assay: as above; details: P. falciparum in erythrocytes, SYBR Green DNA, 72 h; series mostly up to 28.7 µM
In short: as §1

ATS189 = assay: as above; details: P. falciparum in erythrocytes, SYBR Green DNA, 72 h; series mostly up to 28.7 µM
In short: as §1

ATS95 = assay: as above; details: P. falciparum in erythrocytes, SYBR Green DNA, 72 h; series mostly up to 28.7 µM
In short: as §1

C2A = assay: as above; details: P. falciparum in erythrocytes, SYBR Green DNA, 72 h; series mostly up to 28.7 µM
In short: as §1

CP185 = assay: as above; details: P. falciparum in erythrocytes, SYBR Green DNA, 72 h; series mostly up to 28.7 µM
In short: as §1

CP191 = assay: as above; details: P. falciparum in erythrocytes, SYBR Green DNA, 72 h; series mostly up to 28.7 µM
In short: as §1

CP192 = assay: as above; details: P. falciparum in erythrocytes, SYBR Green DNA, 72 h; series mostly up to 28.7 µM
In short: as §1

CP194 = assay: as above; details: P. falciparum in erythrocytes, SYBR Green DNA, 72 h; series mostly up to 28.7 µM
In short: as §1

CP201 = assay: as above; details: P. falciparum in erythrocytes, SYBR Green DNA, 72 h; series mostly up to 28.7 µM
In short: as §1

CP203 = assay: as above; details: P. falciparum in erythrocytes, SYBR Green DNA, 72 h; series mostly up to 28.7 µM
In short: as §1

CP211 = assay: as above; details: P. falciparum in erythrocytes, SYBR Green DNA, 72 h; series mostly up to 28.7 µM
In short: as §1

CP215 = assay: as above; details: P. falciparum in erythrocytes, SYBR Green DNA, 72 h; series mostly up to 28.7 µM
In short: as §1

CP217 = assay: as above; details: P. falciparum in erythrocytes, SYBR Green DNA, 72 h; series mostly up to 28.7 µM
In short: as §1

CP237 = assay: as above; details: P. falciparum in erythrocytes, SYBR Green DNA, 72 h; series mostly up to 28.7 µM
In short: as §1

CP238 = assay: as above; details: P. falciparum in erythrocytes, SYBR Green DNA, 72 h; series mostly up to 28.7 µM
In short: as §1

CP247 = assay: as above; details: P. falciparum in erythrocytes, SYBR Green DNA, 72 h; series mostly up to 28.7 µM
In short: as §1

CP250 = assay: as above; details: P. falciparum in erythrocytes, SYBR Green DNA, 72 h; series mostly up to 28.7 µM
In short: as §1

CP252 = assay: as above; details: P. falciparum in erythrocytes, SYBR Green DNA, 72 h; series mostly up to 28.7 µM
In short: as §1

CP256 = assay: as above; details: P. falciparum in erythrocytes, SYBR Green DNA, 72 h; series mostly up to 28.7 µM
In short: as §1

CP260 = assay: as above; details: P. falciparum in erythrocytes, SYBR Green DNA, 72 h; series mostly up to 28.7 µM
In short: as §1

CP262 = assay: as above; details: P. falciparum in erythrocytes, SYBR Green DNA, 72 h; series mostly up to 28.7 µM
In short: as §1

CP265 = assay: as above; details: P. falciparum in erythrocytes, SYBR Green DNA, 72 h; series mostly up to 28.7 µM
In short: as §1

Chain of Ubiquitin carboxyl-terminal hydrolase 1 (Homo sapiens) (O94782 whole entry, looked up): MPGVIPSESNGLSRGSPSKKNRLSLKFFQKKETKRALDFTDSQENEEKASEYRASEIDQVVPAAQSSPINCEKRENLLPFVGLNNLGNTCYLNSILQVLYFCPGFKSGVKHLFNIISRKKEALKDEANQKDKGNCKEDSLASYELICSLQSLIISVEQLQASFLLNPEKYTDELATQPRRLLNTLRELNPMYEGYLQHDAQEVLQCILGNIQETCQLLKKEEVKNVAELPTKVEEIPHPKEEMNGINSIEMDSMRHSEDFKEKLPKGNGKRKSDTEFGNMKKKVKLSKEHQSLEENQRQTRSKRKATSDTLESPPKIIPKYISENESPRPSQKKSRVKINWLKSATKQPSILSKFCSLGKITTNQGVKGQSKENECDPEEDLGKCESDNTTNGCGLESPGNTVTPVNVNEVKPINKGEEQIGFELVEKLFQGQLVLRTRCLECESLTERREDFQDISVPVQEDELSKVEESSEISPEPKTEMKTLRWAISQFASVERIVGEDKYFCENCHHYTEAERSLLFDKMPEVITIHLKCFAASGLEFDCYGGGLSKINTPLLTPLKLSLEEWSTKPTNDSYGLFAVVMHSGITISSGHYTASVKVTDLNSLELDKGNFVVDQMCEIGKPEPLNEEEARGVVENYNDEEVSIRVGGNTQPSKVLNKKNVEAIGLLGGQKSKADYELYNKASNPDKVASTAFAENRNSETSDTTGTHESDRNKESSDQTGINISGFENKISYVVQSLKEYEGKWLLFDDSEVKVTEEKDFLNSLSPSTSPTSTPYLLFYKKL
Chain of Luciferin 4-monooxygenase (Photinus pyralis) (P08659 whole entry, looked up): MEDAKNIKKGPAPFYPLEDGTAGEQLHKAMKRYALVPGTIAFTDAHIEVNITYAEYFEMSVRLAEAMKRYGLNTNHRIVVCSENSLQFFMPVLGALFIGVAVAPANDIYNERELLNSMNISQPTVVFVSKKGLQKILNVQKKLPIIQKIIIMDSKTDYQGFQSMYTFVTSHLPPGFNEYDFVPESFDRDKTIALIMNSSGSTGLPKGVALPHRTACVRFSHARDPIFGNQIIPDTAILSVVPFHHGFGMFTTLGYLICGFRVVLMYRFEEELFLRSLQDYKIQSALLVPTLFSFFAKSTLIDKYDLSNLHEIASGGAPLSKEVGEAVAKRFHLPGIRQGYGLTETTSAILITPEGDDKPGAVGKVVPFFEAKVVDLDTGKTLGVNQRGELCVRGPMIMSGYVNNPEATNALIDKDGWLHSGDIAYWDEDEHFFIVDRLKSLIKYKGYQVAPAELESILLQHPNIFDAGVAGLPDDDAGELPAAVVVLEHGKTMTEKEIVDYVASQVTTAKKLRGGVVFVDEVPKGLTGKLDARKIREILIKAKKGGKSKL
Chain of ATP-dependent 6-phosphofructokinase (Trypanosoma brucei brucei) (O15648 whole entry, looked up): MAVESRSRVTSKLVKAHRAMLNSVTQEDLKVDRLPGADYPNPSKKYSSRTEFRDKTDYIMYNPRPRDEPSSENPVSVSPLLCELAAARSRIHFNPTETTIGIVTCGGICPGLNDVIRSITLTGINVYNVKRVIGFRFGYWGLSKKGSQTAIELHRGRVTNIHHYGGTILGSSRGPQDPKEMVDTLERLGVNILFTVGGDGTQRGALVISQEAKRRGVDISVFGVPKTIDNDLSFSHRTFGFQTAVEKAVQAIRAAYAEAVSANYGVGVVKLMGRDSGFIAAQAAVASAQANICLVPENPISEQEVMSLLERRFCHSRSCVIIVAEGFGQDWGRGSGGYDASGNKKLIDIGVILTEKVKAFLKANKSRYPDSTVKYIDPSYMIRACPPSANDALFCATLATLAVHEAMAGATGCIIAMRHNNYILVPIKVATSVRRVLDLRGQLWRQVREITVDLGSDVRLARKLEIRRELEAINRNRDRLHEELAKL

CCCCC/C(C=O)=C/c1ccccc1
inactive: Potency [1] | Potency [2] | Potency [3] | Potency [4] | Potency [5] | Potency [6] | activity, negative = inhibition ([7]; parasite line A) -0.781% | activity, negative = inhibition ([7]; parasite line B) -10.8% | Potency (3D7) | Potency (7G8) | Potency (AA1029) | Potency (AS120) | Potency (ATS189) | Potency (ATS95) | Potency (C2A) | Potency (CP185) | Potency (CP191) | Potency (CP192) | Potency (CP194) | Potency (CP201) | Potency (CP203) | Potency (CP211) | Potency (CP215) | Potency (CP217) | Potency (CP237) | Potency (CP238) | Potency (CP247) | Potency (CP250) | Potency (CP252) | Potency (CP256) | Potency (CP260) | Potency (CP262) | Potency (CP265)
